# Assay results from PubChem BioAssay AID743373 (National Center for Advancing Translational Sciences (NCATS), 2014).
# Records with an inconclusive call do not appear. The source made the active and inactive calls. Calls come from the whole dose curve; as a rule, active = well fitted inhibition curve with a large enough effect; inconclusive = small, poorly fitted or top-dose-only effect; inactive = flat fitted curve, though single readings scatter.
# Biological target: Galactokinase (Homo sapiens) (UniProt P51570)
# Sequence (P51570 whole entry, looked up): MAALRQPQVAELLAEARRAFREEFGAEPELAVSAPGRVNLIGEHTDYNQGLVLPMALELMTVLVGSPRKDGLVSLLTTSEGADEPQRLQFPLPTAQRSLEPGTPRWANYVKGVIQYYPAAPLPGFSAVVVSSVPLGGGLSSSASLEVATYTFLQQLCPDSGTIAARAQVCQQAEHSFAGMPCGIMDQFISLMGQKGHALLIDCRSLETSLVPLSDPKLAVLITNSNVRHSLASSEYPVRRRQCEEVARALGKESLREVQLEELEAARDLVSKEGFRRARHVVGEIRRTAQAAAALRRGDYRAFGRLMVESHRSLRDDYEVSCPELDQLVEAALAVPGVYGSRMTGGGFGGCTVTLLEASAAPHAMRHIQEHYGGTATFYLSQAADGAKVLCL
# Assay: qHTS for Inhibitors of Human Galactokinase (GALK): Confirmation Assay for SAR round 4
# Settings: recombinant GALK, ADP-Glo luminescence, 1 h
# Text: Inherited deficiency of galactose-1-phosphate uridyltransferase (GALT) can result in a potentially lethal disorder called Classic Galactosemia (OMIM 230400). Several lines of evidence indicate that an elevated level of galactose-1-phosphate (gal-1-p), the product of galactokinase (GALK), is a major, if not sole, pathogenic mechanism in patients with classic galactosemia. Therefore, finding inhibitors of GALK is a potential novel therapy for this inherent metabolic disease and is the long term goal of this project. Active compounds observed in the qHTS GALK assay (AID: 1868) were cherry picked and re-screened for validation. GALK (provided by Kent Lai) was assayed using ATP and D-(+)-Galactose (Sigma-Aldrich cat# G0750) as substrates. Promega ADP-Glo technology was used to detect the ADP product formed after the kinase reaction. […]
# Two uL/well of ATP-buffer solution (35 uM ATP, 20mM HEPES pH8.0, 5 mM MgCl2, 60 mM NaCl, 1 mM DTT, 0.01% BSA final concentration) was dispensed into 1536-well, assay plates (Greiner, solid white medium-binding plates) with Aurora Discovery BioRAPTR Flying Reagent Dispenser (FRD; Beckton-Dickenson). […] Luminescence was detected with the ViewLux plate reader (Perkin Elmer, Waltham, MA) using a 1 sec exposure time and 2x binning.
row,SMILES,Potency
1,CC1=C(C(=O)Nc2nncs2)C(c2nn(C)cc2Cl)N=C(Nc2nc3ccccc3o2)N1 (configuration not stated),6.85 µM (active)
2,Cn1cc(Br)c(C2N=C(Nc3nc4ccccc4o3)NC3=C2C(=O)CCC3)n1 (configuration not stated),4.32 µM (active)
